Reference: PubChem BioAssay (NCATS)
Records with an inconclusive call do not appear. Calls of active or inactive are those of the source. Calls follow the shape of the dose curve; as a rule, active = well fitted inhibition curve with a large enough effect in the main read-out, with a control signal flat (not every such curve was filed as active); inconclusive = small, poorly fitted or top-dose-only effect, or effect the other way, or a change in a side signal; inactive = no such curve, though single readings can be large or run the other way.

Experiment: Nrf2 qHTS screen for inhibitors: Validation (AID 493153);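 as to activity change, negative = inhibition: A549 cells with ARE-driven firefly luciferase reporter reporting Nrf2 activity; % of control where 0% means no effect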
Details: A549 ARE-Fluc reporter, 18-24 h; Potency: luciferase luminescence; viability change: measured here: cytotoxicity max response; luciferase luminescence, at 46.1 µM (top of the series); activity change, negative = inhibition: at the top concentration
Source text: NIH Molecular Libraries Probe Production Network [MLPCN] NIH Chemical Genomics Center [NCGC] MLPCN Grant: R03-MH092170-01 Assay Provider: Shyam Biswal, Johns Hopkins University Assay Overview: Nrf2 is a transcription factor that maintains cellular redox homoestasis and protects cells from xenobiotics. Nrf2 binds to the antioxidant response element (ARE) to induce gene expression of a broad spectrum of genes that encode for antioxidants. […] Finding a small molecule that act as an inhibitor of Nrf2 function would represent a novel therapeutic target that could lead to improvement in survival of patients undergoing chemo- and/or radio- therapy. 1. Shibata, T., et al., Genetic Alteration of Keap1 Confers Constitutive Nrf2 Activation and Resistance to Chemotherapy in Gallbladder Cancer. Gastroenterology, 2008. 2. Sjoblom, T., et al., The consensus coding sequences of human breast and colorectal cancers. Science, 2006. 314(5797): p. 268-74.
Assay Protocol Summary: A concentration-response assay was performed with A549 ARE_Fluc cells which are suspended in 5% FBS OPTI-MEM. Five uL were dispensed into 1536-well white TC-treated plate using the Kalypsys dispenser to achieve a density of 5000 cells/well in all columns except column 1. The plate is incubated at 37deg C at 5% CO2 for 2 hours before 23 nL of compounds are added with the Kalypsys pin tool equipped with a 1,536-pin array containing 10-nL slotted pins (FP1S10, 0.457-mm diameter, 50.8 mm long; V&P Scientific). The control compounds Budesonide and Staurosporine are both added at a concentration of 2mM and Budesonide is also added as a 1:10 titration, starting at 200uM, to achieve dose-response. After an 18-24 hour incubation at 37deg C at 5% CO2, 5ul of medium is added to column 1. Afterwards 1ul of 5x of CellTiter-Fluor (Promega) is added to every well. The plate is then incubated at 37deg C at 5% CO2 for 30 minutes before they are read on the ViewLux (Perkin Elmer) for a fluorescent read Ex=405(10)/Em=525(10) for a 3 second exposure, 2x binning, and high gain. Then 3 uL of 3x BugLite is dispensed into all wells and the plate is incubated at ambient room temperature for 15 minutes. Afterwards another ViewLux read is performed using the clear filter to get a luminescent read with the settings of 40 second exposure, 2x binning, and high gain. Cytotoxicity is assessed through the first fluorescent read and then biochemical activity against Nrf2 is measured in the luminescent read.
Potency is read from the fitted curve at half-maximal effect.

Q: Which “activity change, negative = inhibition” value does the source give for `CC(C)NCC(O)c1cc(O)cc(O)c1` (stereo not given) here?
A: The value was 19.7% (inactive).

Q: And the viability change?
A: Its viability change is 7.12%.

Q: Which results are given for `CCCCNc1c(C(=O)OCC)c(C)nc2c1cnn2CC`?
A: viability change: 2.43%; activity change, negative = inhibition: -10.1% (inactive)

Q: What does the source list for `C[C@]12C=CC(=O)C=C1CC[C@H]1[C@@H]3C[C@@H](O)[C@](O)(C(=O)CO)[C@@]3(C)C[C@H](O)[C@@]12F`?
A: Potency: 0.082 µM (active); viability change: -4.26%

Q: What does the source list for `COc1ccc(CCN(C)CCCC(C#N)(c2cc(OC)c(OC)c(OC)c2)C(C)C)cc1OC` (stereo not given)?
A: activity change, negative = inhibition: -6.54% (inactive); viability change: -13.6%

Q: For `CN/C(=C\[N+](=O)[O-])NCCSCc1ccc(CN(C)C)o1`, which viability change is on record?
A: Its viability change is 4.46%.

Q: And the “activity change, negative = inhibition” value?
A: Its value is 0% (inactive).

Q: What does the source list for `CC(=O)Nc1nnc(S(N)(=O)=O)s1`?
A: activity change, negative = inhibition: -14.6% (inactive); viability change: 3.35%

Q: Which results are given for `OCCN1CCN(CC/C=C2/c3ccccc3Sc3ccc(C(F)(F)F)cc32)CC1`?
A: activity change, negative = inhibition: -5.2% (inactive); viability change: -4.74%

Q: Which “activity change, negative = inhibition” value does the source give for `CCCCCN(CCCCC)C(=O)C(CCC(=O)O)NC(=O)c1ccc(Cl)c(Cl)c1` (stereo not given) here?
A: Its value is 2.49% (inactive).

Q: And the viability change?
A: The viability change was 3.55%.

Q: Which results are given for `Cc1nnc(SCC2=C(C(=O)O)N3C(=O)[C@@H](NC(=O)Cn4cnnn4)[C@H]3SC2)s1`?
A: activity change, negative = inhibition: 0% (inactive); viability change: -1.79%

Q: With `CCN(CC)CC(=O)Nc1c(C)cccc1C` as the compound, how does the viability change read?
A: The viability change was -7.11%.

Q: And the “activity change, negative = inhibition” value?
A: Its value is -2.35% (inactive).

Q: Which “activity change, negative = inhibition” value does the source give for `COC(=O)[C@H]1[C@H]2C[C@@H]3c4[nH]c5cc(OC)ccc5c4CCN3C[C@H]2C[C@@H](OC(=O)c2cc(OC)c(OC)c(OC)c2)[C@@H]1OC` here?
A: The value was -10.4% (inactive).

Q: And the viability change?
A: Its viability change is -13.6%.

Q: For `CN1C[C@H](C(=O)N[C@]2(C)O[C@@]3(O)[C@@H]4CCCN4C(=O)[C@H](Cc4ccccc4)N3C2=O)C[C@@H]2c3cccc4[nH]cc(c34)C[C@H]21`, which “activity change, negative = inhibition” value is on record?
A: The value was -0.16% (inactive).

Q: What about the viability change of the same compound?
A: Its viability change is -1.86%.

Q: What does the source list for `CN(C)CCCN1c2ccccc2Sc2ccc(C(F)(F)F)cc21`?
A: viability change: 0.635%; activity change, negative = inhibition: -7.64% (inactive)

Q: With `CC(=O)OCC1=C(C(=O)O)N2C(=O)[C@@H](NC(=O)Cc3cccs3)[C@H]2SC1` as the compound, how does the viability change read?
A: The viability change was 0.396%.

Q: And the “activity change, negative = inhibition” value?
A: Its value is 4.87% (inactive).

Q: Which “activity change, negative = inhibition” value does the source give for `CC(=O)Oc1cc(C(C)C)c(OCCN(C)C)cc1C` here?
A: Its value is 2.63% (inactive).

Q: And the viability change?
A: Its viability change is -6.98%.

Q: For `CCN(CC)CCNC(=O)c1cc(S(C)(=O)=O)ccc1OC`, which “activity change, negative = inhibition” value is on record?
A: The value was -2.94% (inactive).

Q: And the viability change?
A: Its viability change is 10.1%.

Q: With `Cc1scc2c1N(C(=O)CN1CCN(C)CC1)c1ccccc1NC2=O` as the compound, how does the “activity change, negative = inhibition” value read?
A: Its value is 0.995% (inactive).

Q: And the viability change?
A: The viability change was 3.95%.

Q: For `OCCN1CCN(CCCN2c3ccccc3C=Cc3ccccc32)CC1`, which viability change is on record?
A: Its viability change is 4.92%.

Q: And the “activity change, negative = inhibition” value?
A: The value was -8.32% (inactive).

Q: With `Cc1ccc(/C(=C\CN2CCCC2)c2ccccn2)cc1` as the compound, how does the viability change read?
A: The viability change was 2.7%.

Q: And the “activity change, negative = inhibition” value?
A: The value was 12.4% (inactive).

Q: With `CCc1c(C)[nH]c2c1C(=O)C(CN1CCOCC1)CC2` (stereo not given) as the compound, how does the viability change read?
A: Its viability change is 1.73%.

Q: What about the “activity change, negative = inhibition” value of the same compound?
A: The value was 0.982% (inactive).
